# Experimental data published in PubChem BioAssay (NCATS).
# “And” between values parts separate entries of the source, which are not always exact repeats. Equal entries are not always repeated. Records with an inconclusive call do not appear. A number with no mark means an inactive call. The source made the active and inactive calls. Calls come from the whole dose curve; as a rule, active = well fitted inhibition curve with a large enough effect; inconclusive = small, poorly fitted or top-dose-only effect; inactive = flat fitted curve, though single readings scatter.
# Assays:
# PC49 = test: qHTS profiling for inhibitors of Plasmodium falciparum proliferation (AID 504749); note: potency is the fitted concentration of half-maximal effect; settings: P. falciparum in erythrocytes, SYBR Green DNA, 72 h; series mostly up to 28.7 µM
# Procedure, shortened: (§1)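 Readout was DNA-dye fluorescence from lysed cultures, ex 485/em 535 nm. Parasitized red cells had grown 72 h with compound; data scaled between 0.29 uM artemisinin and DMSO wells and corrected using vehicle-only plates.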
# SC27B = test: as above; settings: P. falciparum in erythrocytes, SYBR Green DNA, 72 h; series mostly up to 28.7 µM
# Procedure, shortened: as §1
# TAB109 = test: as above; settings: P. falciparum in erythrocytes, SYBR Green DNA, 72 h; series mostly up to 28.7 µM
# Procedure, shortened: as §1
# W2 = test: as above; settings: P. falciparum in erythrocytes, SYBR Green DNA, 72 h; series mostly up to 28.7 µM
# Procedure, shortened: as §1
# CRL-7250 = normal cell line; test: Cytotoxic Profiling of Annotated Libraries Using Quantitative High-Throughput Screening (AID 1296008); settings: Five cell lines viability, CellTiter-Glo ATP luminescence, 48-72 h; max response: stronger effect = lower value; for max response: % is set by controls: 0 for no effect and ±100 for the full control effect
# Procedure, shortened: (§2)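 Cells exposed to compounds for 48 or 72 hr at 37 degrees Celsius. Viability read as ATP-coupled luminescence with CellTiter-Glo after 10 min at room temperature.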
# HaCat [1] = test: as above; settings: Five cell lines viability, CellTiter-Glo ATP luminescence, 48-72 h; max response: stronger effect = lower value
# Procedure, shortened: as §2
# KB-3-1 = test: as above; settings: Five cell lines viability, CellTiter-Glo ATP luminescence, 48-72 h; max response: stronger effect = lower value
# Procedure, shortened: as §2
# N140 = test: qHTS profiling for inhibitors of Plasmodium falciparum proliferation (AID 504749); note: potency is the fitted concentration of half-maximal effect; settings: P. falciparum in erythrocytes, SYBR Green DNA, 72 h; series mostly up to 28.7 µM
# Procedure, shortened: as §1
# P94_40 = test: as above; settings: P. falciparum in erythrocytes, SYBR Green DNA, 72 h; series mostly up to 28.7 µM
# Procedure, shortened: as §1
# PAD = test: as above; settings: P. falciparum in erythrocytes, SYBR Green DNA, 72 h; series mostly up to 28.7 µM
# Procedure, shortened: as §1
# PC15 = test: as above; settings: P. falciparum in erythrocytes, SYBR Green DNA, 72 h; series mostly up to 28.7 µM
# Procedure, shortened: as §1
# TAB113 = test: as above; settings: P. falciparum in erythrocytes, SYBR Green DNA, 72 h; series mostly up to 28.7 µM
# Procedure, shortened: as §1
# NIH3T3 = test: Cytotoxic Profiling of Annotated Libraries Using Quantitative High-Throughput Screening (AID 1296008); settings: Five cell lines viability, CellTiter-Glo ATP luminescence, 48-72 h; max response: stronger effect = lower value; for max response: % is set by controls: 0 for no effect and ±100 for the full control effect
# Procedure, shortened: as §2
# JCK = test: qHTS profiling for inhibitors of Plasmodium falciparum proliferation (AID 504749); note: potency is the fitted concentration of half-maximal effect; settings: P. falciparum in erythrocytes, SYBR Green DNA, 72 h; series mostly up to 28.7 µM
# Procedure, shortened: as §1
# P93_24 = test: as above; settings: P. falciparum in erythrocytes, SYBR Green DNA, 72 h; series mostly up to 28.7 µM
# Procedure, shortened: as §1
# PC26 = test: as above; settings: P. falciparum in erythrocytes, SYBR Green DNA, 72 h; series mostly up to 28.7 µM
# Procedure, shortened: as §1
# TAB165 = test: as above; settings: P. falciparum in erythrocytes, SYBR Green DNA, 72 h; series mostly up to 28.7 µM
# Procedure, shortened: as §1
# HACAT [2] = test: qHTS assay to identify novel small-molecules to repurpose for Merkel cell carcinoma treatment (AID 1296009); settings: MCC and control cell lines, CellTiter-Glo viability, 72 h; at 44.8 µM (top of the series) unless noted
# Procedure, shortened: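 Cells were incubated with compound for 72 hr at 37 degree celsius before CellTiter-Glo addition. Luminescence was normalized with no-cell wells as full cytotoxicity and DMSO as baseline.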
# Note: nearly all actives have a fitted effect of over 60% in size.
smiles,measurement,setting,value
O=C(CCCN1CCC(O)(c2ccc(Br)cc2)CC1)c1ccc(F)cc1,Potency,PC49,0.398 µM (active)
same,Potency,SC27B,inactive
same,Potency,TAB109,3.16 µM (active)
same,Potency,W2,1.44 µM (active)
same,max response,CRL-7250,2.7%
same,max response,HaCat [1],-2.82%
same,max response,KB-3-1,3.87%
CN(C)CCCOc1nn(Cc2ccccc2)c2ccccc12,Potency,N140,inactive
same,Potency,P94_40,inactive
same,Potency,PAD,inactive
same,Potency,PC15,inactive
same,Potency,PC49,inactive
same,Potency,SC27B,inactive
same,Potency,TAB109,inactive
same,Potency,TAB113,inactive
same,Potency,W2,2.28 µM (active)
same,max response,CRL-7250,1.45%
same,max response,HaCat [1],3.55%
CC(=O)[C@H]1CC[C@H]2[C@@H]3C[C@H](C)C4=CC(=O)CC[C@]4(C)[C@H]3[C@@H](O)C[C@]12C,outcome,CRL-7250,inactive
same,max response,HaCat [1],-3.2%
same,max response,KB-3-1,30.5%
same,outcome,NIH3T3,inactive
C[C@@H]1C[C@H]2[C@@H]3CCC4=CC(=O)C=C[C@]4(C)[C@@]3(F)[C@@H](O)C[C@]2(C)[C@H]1C(=O)CO,Potency,JCK,inactive
same,Potency,P94_40,inactive
same,Potency,PC15,inactive
same,Potency,PC49,inactive
same,Potency,SC27B,inactive
same,Potency,TAB109,inactive
same,Potency,TAB113,inactive
same,max response,CRL-7250,-8.13%
same,max response,HaCat [1],-8.02%
same,max response,KB-3-1,11.3%
same,max response,NIH3T3,-2.44%
COc1cccc(CCc2ccccc2OCC(CN(C)C)OC(=O)CCC(=O)O)c1 (stereo not drawn),Potency,JCK,10 µM (active)
same,Potency,N140,2.82 µM (active)
same,Potency,P93_24,4.47 µM (active)
same,Potency,P94_40,4.47 µM (active)
same,Potency,PAD,3.55 µM (active)
same,Potency,PC15,5.01 µM (active)
same,Potency,PC26,3.79 µM (active)
same,Potency,PC49,3.16 µM (active)
same,Potency,SC27B,5.01 µM (active)
same,Potency,TAB109,4.47 µM (active)
same,Potency,TAB113,5.62 µM (active)
same,Potency,TAB165,4.47 µM (active)
same,Potency,W2,0.757 µM (active)
same,max response,CRL-7250,3.68%
same,max response,KB-3-1,-2.49%
same,max response,NIH3T3,-1.97%
COc1ccc(CN2CCN(C(c3ccc(F)cc3)c3ccc(F)cc3)CC2)c(OC)c1OC,Potency,N140,8.91 µM (active)
same,Potency,P93_24,7.94 µM (active)
same,Potency,P94_40,7.08 µM (active)
same,Potency,PAD,8.91 µM (active)
same,Potency,PC26,12 µM (active)
same,Potency,SC27B,10 µM (active)
same,Potency,TAB109,11.2 µM (active)
same,Potency,TAB113,8.91 µM (active)
same,Potency,TAB165,7.08 µM (active)
same,Potency,W2,3.38 µM (active)
same,outcome,CRL-7250,inactive
same,max response,HaCat [1],-19.9%
same,outcome,HaCat [1],inactive
same,max response,KB-3-1,6.7%
same,max response,NIH3T3,1.96% and 2.43%
same,outcome,HACAT [2],inactive
C/C=C(/C(=C/C)c1ccc(O)cc1)c1ccc(O)cc1,max response,CRL-7250,1.03%
same,max response,HaCat [1],-0.716%
same,max response,KB-3-1,-11.5%
OC(CCN1CCCCC1)(c1ccccc1)c1ccccc1,Potency,P94_40,10 µM (active)
same,Potency,TAB113,8.91 µM (active)
same,Potency,TAB165,14.1 µM (active)
same,Potency,W2,4.26 µM (active)
same,outcome,CRL-7250,inactive
same,outcome,HaCat [1],inactive
same,max response,NIH3T3,2.78%
same,outcome,HACAT [2],inactive
CCCCOc1ccc(OCCCN2CCOCC2)cc1,Potency,JCK,inactive
same,Potency,N140,inactive
same,Potency,P93_24,inactive
same,Potency,P94_40,inactive
same,Potency,PAD,inactive
same,Potency,PC15,inactive
same,Potency,PC26,inactive
same,Potency,PC49,inactive
same,Potency,SC27B,inactive
same,Potency,TAB109,inactive
same,Potency,TAB113,inactive
same,Potency,TAB165,inactive
same,Potency,W2,inactive
same,max response,CRL-7250,2.95%
same,max response,HaCat [1],-3.82%
same,max response,KB-3-1,3.23%
C[C@H]1C[C@H]2[C@@H]3CCC4=CC(=O)C=C[C@]4(C)[C@@]3(Cl)[C@@H](O)C[C@]2(C)[C@@]1(O)C(=O)CO,Potency,JCK,inactive
same,Potency,N140,inactive
same,Potency,P93_24,inactive
same,Potency,P94_40,inactive
same,Potency,PAD,inactive
same,Potency,PC15,inactive
same,Potency,PC26,inactive
same,Potency,PC49,inactive
same,Potency,SC27B,inactive
same,Potency,TAB109,inactive
same,Potency,TAB113,inactive
same,Potency,TAB165,inactive
same,Potency,W2,inactive
same,outcome,CRL-7250,inactive
same,max response,HaCat [1],-6.93%
same,max response,KB-3-1,6.92%
same,max response,NIH3T3,-12.3%
CCOC(=O)[C@H](CCc1ccccc1)N[C@@H](C)C(=O)N1Cc2ccccc2C[C@H]1C(=O)O,max response,CRL-7250,-9.56%
same,outcome,HaCat [1],inactive
same,max response,NIH3T3,-19.6%
same,outcome,HACAT [2],inactive
COc1cc2c(cc1OC)[C@@H]1CC(=O)[C@@H](CC(C)C)CN1CC2,max response,CRL-7250,-4.44%
same,max response,HaCat [1],-0.956%
same,outcome,NIH3T3,inactive
O=C(OCC(O)CO)c1ccccc1Nc1ccnc2cc(Cl)ccc12 (stereo not drawn),outcome,CRL-7250,inactive
same,max response,HaCat [1],-6.51%
same,max response,KB-3-1,1.57%
C[C@]12CC[C@H]3[C@@H](CCC4=CC(=O)CC[C@@]43C)[C@@H]1CC[C@@H]2C(=O)CO,max response,CRL-7250,-11.9%
same,max response,KB-3-1,-3.06%
same,max response,NIH3T3,-2.44%
CC(C)=CCC1C(=O)N(c2ccccc2)N(c2ccccc2)C1=O,Potency,JCK,inactive
same,Potency,P93_24,inactive
same,Potency,PC15,inactive
same,Potency,PC49,inactive
same,Potency,TAB109,inactive
same,max response,CRL-7250,-25.1%
same,max response,KB-3-1,-9.06%
same,max response,NIH3T3,-29%
CN(C)CC/C=C1\c2ccccc2Sc2ccc(Cl)cc21,Potency,N140,12.6 µM (active)
same,Potency,P94_40,10 µM (active)
same,Potency,PC15,11.2 µM (active)
same,Potency,PC49,11.2 µM (active)
same,Potency,TAB165,7.94 µM (active)
same,Potency,W2,2.69 µM (active)
same,max response,CRL-7250,-3.17%
same,outcome,HaCat [1],inactive
same,max response,KB-3-1,-2.56%
same,max response,NIH3T3,-4.42%
same,outcome,HACAT [2],inactive
COc1cc2c(cc1OC)C(C(C(=O)N(CCc1ccc(OC)c(OC)c1OC)CCc1ccc(OC)c(OC)c1OC)c1ccccc1)=NCC2 (stereo not drawn),Potency,JCK,10 µM (active)
same,Potency,P93_24,2.24 µM (active)
same,Potency,P94_40,2.51 µM (active)
same,Potency,PAD,1 µM (active)
same,Potency,PC15,2.51 µM (active)
same,Potency,PC26,4.78 µM (active)
same,Potency,PC49,1 µM (active)
same,Potency,SC27B,2.24 µM (active)
same,Potency,TAB109,3.16 µM (active)
same,Potency,TAB113,2.82 µM (active)
same,Potency,TAB165,1.26 µM (active)
same,Potency,W2,1.07 µM (active)
same,max response,CRL-7250,-6.63%
same,outcome,HaCat [1],inactive
same,max response,KB-3-1,28%
same,max response,NIH3T3,0.673%
same,outcome,HACAT [2],inactive
C=C1C[C@H]2[C@@H]3C=C(C)C4=CC(=O)CC[C@]4(C)[C@H]3CC[C@]2(C)[C@@]1(OC(C)=O)C(C)=O,max response,CRL-7250,1.09%
same,max response,HaCat [1],-2.22%
same,max response,KB-3-1,17.3%
same,max response,NIH3T3,-3.66%
CN1CCC(=C2c3ccccc3Sc3ccccc32)CC1,Potency,JCK,inactive
same,Potency,N140,10 µM (active)
same,Potency,P93_24,10 µM (active)
same,Potency,P94_40,10 µM (active)
same,Potency,PAD,12.6 µM (active)
same,Potency,PC49,inactive
same,Potency,SC27B,11.2 µM (active)
same,Potency,TAB109,11.2 µM (active)
same,Potency,TAB113,11.2 µM (active)
same,Potency,TAB165,7.94 µM (active)
same,Potency,W2,2.13 µM (active)
same,max response,CRL-7250,-1.99%
same,outcome,HaCat [1],inactive
same,max response,KB-3-1,-16.3%
same,max response,NIH3T3,-14.3%
same,outcome,HACAT [2],inactive
CN=C(NC#N)NCCSCc1csc(N=C(N)N)n1,Potency,JCK,inactive
same,Potency,N140,inactive
same,Potency,P93_24,inactive
same,Potency,P94_40,inactive
same,Potency,PAD,inactive
same,Potency,PC15,inactive
same,Potency,PC26,inactive
same,Potency,PC49,inactive
same,Potency,SC27B,inactive
same,Potency,TAB113,inactive
same,Potency,TAB165,inactive
same,Potency,W2,inactive
same,max response,CRL-7250,1.65%
same,max response,HaCat [1],3.38%
same,max response,NIH3T3,4.93%
